The values below come from publication PMC6919601, “Identification of Plasmodium dipeptidyl aminopeptidase allosteric inhibitors by high throughput screening” (PLoS ONE, 2019).

Out of some 110,000 compounds screened, about 230 (0.21%) showed an effect of 50% or more. The list comes from a sample in which strong results are over-represented; it also holds similar structures and randomly drawn compounds.
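Further: 30 min substrate incubation versus DMSO and 10 µM JCP410 controls.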

This assay deals with DPAP1 (Plasmodium falciparum, UniProt Q8IIJ9). The assay can be described thus: primary screen, percent inhibition; read by cleavage of a fluorogenic dipeptide substrate; higher = more effect of the substance. More on the design: species or system P. falciparum D10 trophozoite lysates; single well.
Sequence of DPAP1 (Q8IIJ9 whole entry, looked up): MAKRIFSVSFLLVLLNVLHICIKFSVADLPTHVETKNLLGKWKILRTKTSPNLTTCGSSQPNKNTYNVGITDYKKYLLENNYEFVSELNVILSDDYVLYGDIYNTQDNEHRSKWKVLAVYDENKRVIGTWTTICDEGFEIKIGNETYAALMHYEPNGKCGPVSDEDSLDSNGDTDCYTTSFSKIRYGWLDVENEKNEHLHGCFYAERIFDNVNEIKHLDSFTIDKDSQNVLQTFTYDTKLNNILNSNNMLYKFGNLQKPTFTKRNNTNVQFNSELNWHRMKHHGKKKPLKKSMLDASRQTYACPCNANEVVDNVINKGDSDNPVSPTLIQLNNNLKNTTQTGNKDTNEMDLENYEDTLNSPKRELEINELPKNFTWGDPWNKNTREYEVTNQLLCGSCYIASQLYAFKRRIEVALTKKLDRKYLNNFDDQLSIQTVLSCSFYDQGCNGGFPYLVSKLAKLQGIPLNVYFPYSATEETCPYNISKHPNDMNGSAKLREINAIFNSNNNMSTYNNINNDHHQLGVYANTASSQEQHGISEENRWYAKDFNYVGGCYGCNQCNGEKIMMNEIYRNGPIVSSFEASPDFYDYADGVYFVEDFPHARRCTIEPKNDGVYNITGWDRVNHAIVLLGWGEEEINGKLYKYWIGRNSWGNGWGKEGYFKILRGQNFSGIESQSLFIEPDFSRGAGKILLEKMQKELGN
As to `Cn1nc(C(=O)NCc2ccc3c(c2)OCO3)c2c1-c1ccccc1SC2`, the “% Inhibition @ 10 uM” value worked out at 86.5%.
Then `COc1cccc2cc(-c3cn(-c4cccc(C)c4)c(S)n3)c(=O)oc12`, with 20.1%; and `Cc1cc(C)c2c(n1)nn1c(C3CC3)cc(C(F)(F)F)nc21`, with 2.54%; and `CC(=O)NCCSc1nc(-c2cccs2)cc(-c2ccc(F)cc2)c1C#N`, with 5.65%.
Regarding `C=C(C)CSc1nc(N)c2c3c(sc2n1)CCC3`, the “% Inhibition @ 10 uM” value is 4.37%.
The figure for `CCOC(=O)C1=C(O)/C(=C\c2cc(C)n(-c3cc(C)ccc3OC)c2C)N=C1C` is 3.47%; for `CCn1c2ccccc2c2nnc(S)nc21` it is 38%.
Then `Cc1ccc2c(c1)-c1onc(C(=O)NCc3ccccc3Cl)c1CO2`, with 0.589%.
Regarding `CCc1nc(N)c(C#N)c(-c2ccc(Br)s2)c1C`, the “% Inhibition @ 10 uM” value was -3.13%.
In the case of `COCCNC(=O)CCNS(=O)(=O)c1ccc(C)cc1`, the “% Inhibition @ 10 uM” value was found to be -0.256%.
The figure for `Cc1cc(Oc2nc3ccccn3c(=O)c2/C=C(\C#N)c2nc3ccccc3[nH]2)ccc1Cl` is 92.2%; for `NC(=O)/C=C/C(=O)Nc1ccccc1` it is -3.13%; for `CCCCn1c2ccc(C)cc2c2nnc(S)nc21` it is 61%.
The figure for `COc1cc(/C=C2/NC(=O)N(Cc3ccccc3F)C2=O)cc(Br)c1O` is 63%; for `COc1cccc(CNC(=O)CNC(=S)N(Cc2ccccc2)Cc2cccnc2)c1` it is -0.406%.
The figure for `CCn1c(C)cc(/C=C2/NC(=O)N(c3ccccc3)C2=O)c1C` is -2.19%; for `CSc1ccc(C2CC(=O)N3CN(C)CSC3=C2C#N)cc1` (centres unmarked) it is 75%.
Regarding `CC(=O)c1ccc(NC(=O)C(C)Oc2ccccc2C)cc1` (centres unmarked), the “% Inhibition @ 10 uM” value is -5.92%.
`Cc1ccc(C)n1-c1nnc(N2CCC(C(=O)NCCc3ccc(Cl)cc3)CC2)s1`: the “% Inhibition @ 10 uM” value is -4.04%.
The figure for `CCOc1ccc(-c2cc(NC(=O)c3noc4c3COc3ccccc3-4)on2)cc1OCC` is -1.72%; for `CC1CCN(C(=O)Cn2cnc3c(nnn3Cc3ccccc3F)c2=O)CC1` it is 24%; for `O=C(NCCc1c[nH]c2ccccc12)c1noc2c1COc1ccccc1-2` it is 91.5%.
Then `CN1C2CCC1CC(N1CCN(Cc3ccccc3)CC1)C2` (centres unmarked), with -1.5%; and `COCCN1C(=O)/C(=C/c2ccc(C)cc2)S/C1=N\c1ccccc1`, with -11.1%.
Then `CCCCCCSc1nnc2c(n1)[nH]c1ccccc12`, with -2.35%; and `c1ccc2c(c1)ncn2Cc1nnc2sc(-c3ccc4c(c3)OCCO4)nn12`, with 45%.
Consider `CN(C)c1ccc(-c2c(C#N)c(S)nc3c2C(=O)CC(C)(C)C3)cc1`, for which the “% Inhibition @ 10 uM” value is listed as -2.81%.
The figure for `CCC1CCc2nc(S)c(C#N)c(C(F)(F)F)c2C1` (centres unmarked) is 88.2%; for `COc1ccc(OC)c(C2CC(=O)N3CN(C4CCCCC4)CSC3=C2C#N)c1` (centres unmarked) it is 9.77%; for `NC(=O)c1c(NC(=O)COc2ccccc2)sc2c1CCCCC2` it is 1.88%.
For the compound `CCn1cc(C(=O)Nc2ccccc2C(C)C)cn1`, the “% Inhibition @ 10 uM” value amounted to 6.1%.
With `CS(=O)(=O)N(CC(=O)Nc1ccccc1)c1cccc(F)c1`, the “% Inhibition @ 10 uM” value was -10.1%.
Consider `CCOc1ccc(C2c3c(-c4ccccc4O)n[nH]c3C(=O)N2Cc2ccco2)cc1OC` (centres unmarked), for which the “% Inhibition @ 10 uM” value was determined as 0.366%.
Then `CCC1CCCCN1CCCNC(=O)c1cc2cc3cc(OC)ccc3nc2s1` (centres unmarked), with 1.22%; and `Cc1cc(-c2ccco2)c(C#N)c(S)n1`, with 51.7%; and `CC(Sc1nc(-c2cccnc2)ccc1C#N)C(=O)O` (centres unmarked), with -3.63%.
The figure for `CSCCCN(C)CCc1ccccn1` is -7.56%; for `COc1ccc2nc(Cl)c(C3CC(c4ccc(Cl)cc4)=NN3C(C)=O)cc2c1` (centres unmarked) it is 4.18%.
With `CN(CC(=O)NCc1cccs1)S(=O)(=O)c1ccc2[nH]c(-c3ccccc3)nc2c1`, the “% Inhibition @ 10 uM” value is reported as 3.88%.
Then `Cc1cc(/C=C2/SC(=O)N(C(C)C)C2=O)c(C)n1-c1ccncc1`, with -0.68%; and `N#Cc1cc2c(N)c(C(=O)c3ccc(Br)cc3)sc2nc1N`, with 2.7%.
Then `CC(=O)c1cccc(NC(=O)c2ccc(N(C)S(=O)(=O)c3ccc(C)cc3)cc2)c1`, with 5.24%.
Then `CC(Sc1nc(-c2ccccc2)c(-c2ccccc2)[nH]1)C(=O)O` (centres unmarked), with -3.04%; and `c1ccc2nc3c(nc2c1)[nH]c1ccccc13`, with -1.8%; and `Cc1ccc(NC(=O)C(CC(C)C)N2Cc3ccccc3C2=O)nc1` (centres unmarked), with -0.234%.
Take `CCCNC(=O)c1cc2ncc(Br)cn2n1`: the “% Inhibition @ 10 uM” value was 1.04%.
On to `CC1CCN(S(=O)(=O)c2ccc(NC(=O)c3ccc(-c4ccccc4)cc3)cc2)CC1`, for which the “% Inhibition @ 10 uM” value is on record as 2.13%.
As for `c1ccc(CC2CCN(Cc3ccco3)CC2)cc1`, the “% Inhibition @ 10 uM” value is reported as -2.56%.
Then `Nc1nnc(-c2ccc([N+](=O)[O-])cc2)s1`, with -0.0369%; and `COc1ccc(/C(O)=C/C=N/c2ccc3c(c2)OCO3)cc1`, with -4.12%.
